Only some compounds are listed: those with a hit (about 13% of all), similar ones and a draw of the others.
USP7 inh: inhibitors of human USP7 deubiquitinase | Q93009 | purified USP7, Ub-rhodamine cleavage fluorescence | inhibition, % at 20 µM | actives 0.3% (n = 47,000)
USP10 inh: inhibitors of human USP10 deubiquitinase; Q14694; purified USP10, Ub-rhodamine fluorescence, 60 min; inhibition, % at 20 µM; actives 1.1% (n = 47,000)
USP30 block: human USP30 deubiquitinase inhibition; purified USP30, Ub-rhodamine cleavage fluorescence; actives 5.3% (n = 47,000); inhibition, % at 25 µM; AID 1645860
UCHL1 inh: inhibitors of human UCHL1 deubiquitinase. P09936. purified UCHL1, Ub-rhodamine cleavage fluorescence. inhibition, % at 20 µM. actives 0.2% (n = 47,000). AID 1645859
USP8 block: human USP8 deubiquitinase inhibition; P40818; purified USP8, Ub-rhodamine cleavage fluorescence, 30 min; inhibition, % at 20 µM; actives 4.2% (n = 47,000); AID 1645853
USP17 block: blocks human USP17 ubiquitin-rhodamine cleavage. A8MUK1. purified USP17, Ub-rhodamine cleavage fluorescence, 3 h. inhibition, % at 50 µM. actives 6.5% (n = 47,000)
The depositor's hits bear a star; i = inactive; x = not tested or not shown. No stated cut-off is given here; in the data, active means inhibition above about 30%; inactive means the rest.

SMILES	USP7 inh	USP10 inh	USP30 block	UCHL1 inh	USP8 block	USP17 block
Cc1ccc(N2CCCS2(=O)=O)cc1NC(=O)COc1ccccc1F	0.4	1.1	34.3*	0.6	-122.7	13.4
COC(=O)c1c(C(=O)OC)c(-c2ccccc2)n(C)c1-c1ccccc1	-27.5	3.3	20.6	0.8	8.2	19.0
COc1ccc(-c2ccnc(SCC(=O)Nc3ccccc3F)n2)cc1	6.1	-0.3	64.6*	2.9	24.0	71.2*
CCN1C[C@H]2CCN(C(=O)c3ccnnc3)CC[C@H]2S1(=O)=O	1.6	-2.7	-18.0	-0.9	-14.8	-12.2
CCOc1ccccc1NC(=O)Cn1c(=O)n(CCCCC(=O)NCc2ccccc2OC)c(=O)c2ccccc21	3.0	1.2	-1.6	-1.6	2.5	2.0
Cc1ccc(NC(=O)Cn2cc(S(=O)(=O)N3CCCC3)ccc2=O)cc1	5.3	7.9	-10.8	0.8	14.2	52.4*
CC1(C)Cc2nc3sc4c(=O)n(CC(=O)NCc5ccccc5)cnc4c3cc2CO1	2.6	6.0	-6.3	-0.4	2.2	53.5*
CC(C)Cc1nc2sc3c(SCc4ccc(Cl)cc4)ncnc3c2c2c1COC(C)(C)C2	-4.4	-0.5	32.9*	3.0	-0.8	17.5
O=C(/C=C/c1ccccc1)N1CCN(C2=NS(=O)(=O)c3ccccc32)CC1	4.2	0.6	79.8*	1.2	0.8	-0.3
CCn1c(=N)n(CCOc2ccc(F)cc2)c2ccccc21	-80.6	0.2	39.3*	0.5	2.3	5.8
O=C(c1c2c(-c3ccccc3)ncnc2n2ccccc12)N1CCOCC1	-129.4	-9.6	i	-149.1	-10.7	-192.0
O=C(Cc1cccc(F)c1)N1CCC(Nc2ncnc3c2CCC3)C1 (configuration not stated)	0.6	-1.1	-7.6	-0.3	2.4	-4.7
CCOC(=O)c1c(-c2ccc(C)o2)csc1NC(=O)COC(=O)c1cc(=O)[nH]c2ccccc12	3.9	9.0	x	-0.6	-2.0	37.4*
O=c1c2cc(NS(=O)(=O)c3ccc4c(c3)OCCO4)ccc2ncn1Cc1ccccc1	4.8	2.4	2.0	3.8	13.2	-0.2
Cc1ccc(S(=O)(=O)N2CCC(c3c(C)[nH]c4ccccc34)CC2)cc1	-7.2	-4.5	-27.6	2.9	9.7	10.2
CC(=O)c1cccc(NC(=O)C2(c3ccc(Cl)cc3)CCC2)c1	-10.5	-0.1	-4.2	4.0	10.0	7.1
COc1cccc(NC(=O)Cn2cnc(NC(=O)c3ccccc3)n2)c1	3.9	1.1	11.9	2.1	5.9	6.8
O=C(CCN1C(=O)c2ccccc2S1(=O)=O)Nc1ccccc1C(=O)O	0.0	0.8	-2.8	-3.0	0.1	-17.8
O=C1NC2(CCN(S(=O)(=O)c3ccc(F)cc3F)CC2)Nc2ccccc21	3.5	-2.2	22.1	-2.5	8.4	-0.1
CN1[C@@H](CCC(=O)N2CCC(O)CC2)CNC(=O)[C@@H]2[C@H]1CCN2Cc1ccc(F)cc1	-2.4	-4.1	14.3	9.7	38.4*	-64.9
O=S1(=O)CCN(CC2CCCO2)c2c(Oc3ccccc3)nc(F)c(Cl)c21 (configuration not stated)	-149.3	4.5	2.6	9.4	91.7*	60.2*
Cc1nc(-c2ccccn2)sc1C(=O)Nc1ccc(F)cc1	0.0	0.4	x	4.4	0.6	-0.4
Cn1ccnc1C(=O)N1C[C@@H]2OCC(=O)N(c3ccccc3)[C@H]2C1	2.4	-1.0	-0.1	0.6	1.8	-0.3
CCSCC[C@H](NC(=O)Cc1c(C)c2ccc(O)c(C)c2oc1=O)C(=O)O	-4.2	-4.0	2.6	-5.1	0.2	0.7
Cc1cccc(C(=O)N2CCc3cc(-c4nc(NC(=O)CN5CCc6ccccc6C5)sc4C)ccc32)c1	-32.4	3.1	11.8	1.2	79.0*	66.4*
SMILES	USP7 inh	USP10 inh	USP30 block	UCHL1 inh	USP8 block	USP17 block
c1cnc(-c2n[nH]c(C3CCN(C4CCNC4)CC3)n2)cn1 (configuration not stated)	2.8	-6.0	-6.2	-1.2	-240.8	53.7*
COc1cccc2cc(C(=O)C3=C(O)C(=O)N(CCN4CCOCC4)C3c3cccc(O)c3)oc12 (configuration not stated)	-4.7	-12.3	-28.8	-3.4	-260.0	-43.0
COc1ccc(C2CC(=O)Nc3n[nH]c(-c4ccccc4)c32)c(OC)c1 (configuration not stated)	-0.1	4.9	44.2*	6.1	-25.1	40.8*
COc1cn(CC(=O)Nc2cccc(Cl)c2)c(CSc2ccccc2)cc1=O	-72.1	-0.1	-19.6	-3.1	0.1	-6.2
N#Cc1ccc(Oc2nc(F)c(Cl)c3c2N(CC2CCCO2)CCS3(=O)=O)cc1 (configuration not stated)	-17.9	4.5	3.7	-0.1	71.1*	46.6*
COCc1ccc(C(=O)N[C@H](C)c2nc3cc(-c4ccc(OC)cc4)ncn3n2)cc1	2.2	-0.6	22.1	2.5	5.3	8.0
CC(=O)Nc1c(-c2ccccn2)nsc1C(=O)N1CCc2ccccc2C1	-11.7	1.2	-11.3	-2.3	-16.2	-6.5
CSc1ncccc1C(=O)NC1(O)C(=O)c2ccccc2C1=O	-89.7	40.5*	45.9*	33.7*	82.9*	94.8*
O=S(=O)(Nc1cnc(N2CCCC2)nc1)c1ccc(C(F)(F)F)cc1	2.3	-1.4	2.6	0.6	-33.2	7.4
CC(=O)N[C@]12CN[C@H](c3ccccc3)[C@H]1CCN(C(=O)Cc1cccnc1)C2	5.0	1.8	-2.0	-2.0	0.1	-19.8
COc1cccc(NC(=O)Cn2cc(C(=O)C3CC3)c3ccccc32)c1	5.7	2.7	69.2*	5.0	25.2	53.1*
O=C1CC(c2noc(-c3ccncc3)n2)CN1C1CCc2ccccc21 (configuration not stated)	-0.9	-0.3	5.5	-1.4	0.0	-2.0
O=C(O)c1cccc(NC(=O)C2c3ccccc3Oc3ccccc32)c1	1.5	5.1	-12.3	4.0	-15.0	-0.6
COc1ccc(NC(=O)Cn2cnc3scc(-c4ccc(OC)cc4)c3c2=O)cc1	-6.0	-4.1	-63.4	-11.5	-13.4	44.7*
O=C(c1cnn2ccccc12)N1CCN(S(=O)(=O)/C=C/c2ccccc2)CC1	5.2	2.4	32.9*	0.9	5.2	11.4
Cc1cccc(Nc2cc(C3CCN(C(=O)c4cncnc4)CC3)ccn2)n1	3.1	2.2	31.7*	0.6	15.4	9.4
COc1ccc(OCC(=O)NCCC2=CCCCC2)c([N+](=O)[O-])c1	-23.9	2.0	9.7	4.7	-96.3	-2.3
Cc1ccc(Cn2c(C(=O)O)c(CNCc3cccc(Cl)c3)c3ccc(C)cc32)cc1	-24.0	24.6	43.2*	11.1	-7.2	12.5
O=[N+]([O-])c1ccc2[nH]cc(S(=O)(=O)Nc3ccc(F)cc3F)c2c1	1.0	4.8	1.8	3.2	-53.6	6.4
O=C(O)c1ccccc1-n1cc(CN[C@@H]2CCC[C@H]2O)cn1	4.4	1.2	9.9	4.1	8.9	16.5
O=C(NCc1ccccn1)c1cn(-c2cccc(Cl)c2)nn1	-9.4	2.8	9.0	-2.5	-1.1	32.7*
O=C(Cc1nnc2c(-c3nc(C4CC4)no3)cccn12)N1CCCCCC1	-5.2	-3.5	-73.5	-5.3	43.1*	-6.5
